According to the supplement of paper PMC6411743:
± gives the standard deviation of the averaged measurements. Targets with the largest changes are over-represented here; the source holds about 6,500 in all.

Compound: Nc1ncnc2c1ncn2[C@@H]1O[C@H](COP(=O)(O)OP(=O)(O)OP(=O)(O)O)[C@@H](O)[C@H]1O [adenosine triphosphate]
Test: NP40-soluble protein abundance relative to vehicle (solubility fold change) (ratio); higher = more soluble protein in presence of ATP
Summary of the method: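 Across three independent experiments, values are fold changes against the detergent-processed vehicle for each replicate, based on vsn-normalised intensities. The samples were Jurkat crude lysate treated with eight concentrations (0.1 to 10 mM) for 10 min at room temperature and then 3 min at 37 °C. Lysate was solubilised with 0.8% NP40 and benzonase, ultracentrifuged, and the supernatant analysed by TMT-labelled LC-MS/MS.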

Sequence of UniProt Q96MX3 (Q96MX3 whole entry): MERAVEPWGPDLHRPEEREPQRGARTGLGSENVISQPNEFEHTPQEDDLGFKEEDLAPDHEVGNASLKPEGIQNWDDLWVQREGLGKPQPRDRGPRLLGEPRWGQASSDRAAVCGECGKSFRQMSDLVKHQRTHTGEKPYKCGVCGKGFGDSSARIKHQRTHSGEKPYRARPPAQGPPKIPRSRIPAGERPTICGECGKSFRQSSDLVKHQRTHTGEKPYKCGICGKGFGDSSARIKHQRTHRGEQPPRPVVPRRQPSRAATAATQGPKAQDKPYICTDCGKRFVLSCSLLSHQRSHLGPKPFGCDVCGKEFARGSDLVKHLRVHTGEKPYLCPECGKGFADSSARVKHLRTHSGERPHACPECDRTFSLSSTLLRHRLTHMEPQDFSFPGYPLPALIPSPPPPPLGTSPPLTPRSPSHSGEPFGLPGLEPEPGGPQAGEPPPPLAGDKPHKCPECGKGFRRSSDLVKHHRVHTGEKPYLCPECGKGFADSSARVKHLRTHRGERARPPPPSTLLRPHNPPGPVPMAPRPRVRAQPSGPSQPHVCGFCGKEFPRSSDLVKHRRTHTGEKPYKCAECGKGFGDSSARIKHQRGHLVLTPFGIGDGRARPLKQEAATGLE
Sequence of UniProt Q9NQG5 (Q9NQG5 whole entry): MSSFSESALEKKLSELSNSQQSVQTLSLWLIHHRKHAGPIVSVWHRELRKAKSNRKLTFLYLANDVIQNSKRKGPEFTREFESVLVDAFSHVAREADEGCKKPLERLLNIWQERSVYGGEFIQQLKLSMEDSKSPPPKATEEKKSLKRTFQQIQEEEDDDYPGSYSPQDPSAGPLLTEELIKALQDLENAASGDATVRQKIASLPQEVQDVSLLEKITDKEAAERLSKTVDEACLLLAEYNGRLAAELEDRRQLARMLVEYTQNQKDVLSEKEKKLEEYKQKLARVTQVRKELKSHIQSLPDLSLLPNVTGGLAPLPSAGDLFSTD
Sequence of UniProt Q96HS1 (Q96HS1 whole entry): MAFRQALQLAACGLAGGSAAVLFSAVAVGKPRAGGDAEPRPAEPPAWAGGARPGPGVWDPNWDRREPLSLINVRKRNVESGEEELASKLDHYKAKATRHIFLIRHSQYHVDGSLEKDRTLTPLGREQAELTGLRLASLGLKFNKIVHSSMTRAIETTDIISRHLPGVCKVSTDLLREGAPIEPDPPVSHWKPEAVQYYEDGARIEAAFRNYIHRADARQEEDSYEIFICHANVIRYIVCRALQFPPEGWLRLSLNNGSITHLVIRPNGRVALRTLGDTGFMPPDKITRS
Sequence of UniProt Q96N16 (Q96N16 whole entry): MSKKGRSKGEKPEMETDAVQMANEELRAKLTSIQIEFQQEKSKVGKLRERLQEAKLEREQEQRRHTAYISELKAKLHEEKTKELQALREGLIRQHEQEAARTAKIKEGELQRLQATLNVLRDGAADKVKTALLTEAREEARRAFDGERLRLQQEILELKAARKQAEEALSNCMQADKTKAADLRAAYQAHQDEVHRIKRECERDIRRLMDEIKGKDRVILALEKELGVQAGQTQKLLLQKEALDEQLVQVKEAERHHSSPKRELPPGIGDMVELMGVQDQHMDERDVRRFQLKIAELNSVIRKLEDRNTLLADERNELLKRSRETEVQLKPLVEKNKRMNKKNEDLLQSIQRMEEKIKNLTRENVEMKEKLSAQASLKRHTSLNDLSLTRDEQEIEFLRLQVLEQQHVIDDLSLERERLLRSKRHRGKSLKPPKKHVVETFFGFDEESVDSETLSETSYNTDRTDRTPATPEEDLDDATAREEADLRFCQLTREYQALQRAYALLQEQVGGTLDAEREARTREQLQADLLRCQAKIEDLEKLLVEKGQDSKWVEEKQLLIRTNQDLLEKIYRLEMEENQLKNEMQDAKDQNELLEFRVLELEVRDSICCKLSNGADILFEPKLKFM
Sequence of UniProt Q9NYK6 (Q9NYK6 whole entry): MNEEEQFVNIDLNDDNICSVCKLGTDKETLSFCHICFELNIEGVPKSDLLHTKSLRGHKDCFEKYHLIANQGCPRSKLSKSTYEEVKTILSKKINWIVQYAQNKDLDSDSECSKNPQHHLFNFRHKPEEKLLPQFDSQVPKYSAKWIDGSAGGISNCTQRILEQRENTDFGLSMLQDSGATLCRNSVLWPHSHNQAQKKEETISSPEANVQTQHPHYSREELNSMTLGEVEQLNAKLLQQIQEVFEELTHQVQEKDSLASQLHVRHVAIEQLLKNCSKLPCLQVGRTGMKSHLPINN
Sequence of UniProt Q9HDC9 (Q9HDC9 whole entry): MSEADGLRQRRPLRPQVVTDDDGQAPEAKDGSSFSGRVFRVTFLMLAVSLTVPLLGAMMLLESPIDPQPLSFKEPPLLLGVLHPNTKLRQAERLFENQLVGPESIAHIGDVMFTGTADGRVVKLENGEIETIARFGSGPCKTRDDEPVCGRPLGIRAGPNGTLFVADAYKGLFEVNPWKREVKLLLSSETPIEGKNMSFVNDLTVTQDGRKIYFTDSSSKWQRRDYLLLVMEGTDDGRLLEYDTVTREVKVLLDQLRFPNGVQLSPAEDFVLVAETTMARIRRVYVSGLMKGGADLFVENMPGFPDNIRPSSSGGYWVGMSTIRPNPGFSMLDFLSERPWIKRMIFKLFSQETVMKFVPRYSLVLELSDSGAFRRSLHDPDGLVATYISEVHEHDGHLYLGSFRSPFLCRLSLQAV
Sequence of UniProt Q9BVC3 (Q9BVC3 whole entry): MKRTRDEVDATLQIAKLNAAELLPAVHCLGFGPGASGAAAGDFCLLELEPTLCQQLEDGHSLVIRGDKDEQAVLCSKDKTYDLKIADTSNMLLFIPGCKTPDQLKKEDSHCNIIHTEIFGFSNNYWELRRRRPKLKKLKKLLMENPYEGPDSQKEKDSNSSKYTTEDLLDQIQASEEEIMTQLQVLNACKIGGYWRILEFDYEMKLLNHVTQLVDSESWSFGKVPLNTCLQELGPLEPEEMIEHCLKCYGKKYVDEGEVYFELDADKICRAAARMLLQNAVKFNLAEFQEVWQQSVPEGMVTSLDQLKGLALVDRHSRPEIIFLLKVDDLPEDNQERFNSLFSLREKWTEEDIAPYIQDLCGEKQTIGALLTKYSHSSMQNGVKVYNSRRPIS
Sequence of UniProt Q969U7 (Q969U7 whole entry): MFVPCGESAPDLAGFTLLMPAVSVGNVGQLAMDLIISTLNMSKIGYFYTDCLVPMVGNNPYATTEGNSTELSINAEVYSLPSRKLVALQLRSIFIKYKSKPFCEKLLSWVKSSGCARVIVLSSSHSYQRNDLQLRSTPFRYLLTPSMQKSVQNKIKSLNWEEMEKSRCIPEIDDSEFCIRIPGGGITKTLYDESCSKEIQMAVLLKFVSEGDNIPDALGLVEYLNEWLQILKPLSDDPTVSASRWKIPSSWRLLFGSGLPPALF
Sequence of UniProt Q9BTZ2 (Q9BTZ2 whole entry): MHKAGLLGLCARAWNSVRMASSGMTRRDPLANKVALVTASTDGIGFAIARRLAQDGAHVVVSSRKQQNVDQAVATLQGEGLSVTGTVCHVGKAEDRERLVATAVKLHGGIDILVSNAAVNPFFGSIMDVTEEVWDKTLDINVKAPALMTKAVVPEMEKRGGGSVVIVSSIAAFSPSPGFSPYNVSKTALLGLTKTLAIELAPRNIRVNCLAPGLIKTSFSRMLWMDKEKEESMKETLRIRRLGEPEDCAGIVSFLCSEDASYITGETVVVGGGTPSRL
Sequence of UniProt Q96KB5 (Q96KB5 whole entry): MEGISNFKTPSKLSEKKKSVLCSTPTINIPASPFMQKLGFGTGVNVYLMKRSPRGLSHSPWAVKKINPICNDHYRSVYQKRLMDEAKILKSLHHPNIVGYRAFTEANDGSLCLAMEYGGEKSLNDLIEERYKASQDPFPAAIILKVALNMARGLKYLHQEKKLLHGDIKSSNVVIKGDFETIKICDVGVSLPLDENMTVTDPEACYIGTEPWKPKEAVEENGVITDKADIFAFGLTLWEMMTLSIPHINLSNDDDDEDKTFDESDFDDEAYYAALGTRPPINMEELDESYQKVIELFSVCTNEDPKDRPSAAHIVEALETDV
Sequence of UniProt Q9NVR5 (Q9NVR5 whole entry): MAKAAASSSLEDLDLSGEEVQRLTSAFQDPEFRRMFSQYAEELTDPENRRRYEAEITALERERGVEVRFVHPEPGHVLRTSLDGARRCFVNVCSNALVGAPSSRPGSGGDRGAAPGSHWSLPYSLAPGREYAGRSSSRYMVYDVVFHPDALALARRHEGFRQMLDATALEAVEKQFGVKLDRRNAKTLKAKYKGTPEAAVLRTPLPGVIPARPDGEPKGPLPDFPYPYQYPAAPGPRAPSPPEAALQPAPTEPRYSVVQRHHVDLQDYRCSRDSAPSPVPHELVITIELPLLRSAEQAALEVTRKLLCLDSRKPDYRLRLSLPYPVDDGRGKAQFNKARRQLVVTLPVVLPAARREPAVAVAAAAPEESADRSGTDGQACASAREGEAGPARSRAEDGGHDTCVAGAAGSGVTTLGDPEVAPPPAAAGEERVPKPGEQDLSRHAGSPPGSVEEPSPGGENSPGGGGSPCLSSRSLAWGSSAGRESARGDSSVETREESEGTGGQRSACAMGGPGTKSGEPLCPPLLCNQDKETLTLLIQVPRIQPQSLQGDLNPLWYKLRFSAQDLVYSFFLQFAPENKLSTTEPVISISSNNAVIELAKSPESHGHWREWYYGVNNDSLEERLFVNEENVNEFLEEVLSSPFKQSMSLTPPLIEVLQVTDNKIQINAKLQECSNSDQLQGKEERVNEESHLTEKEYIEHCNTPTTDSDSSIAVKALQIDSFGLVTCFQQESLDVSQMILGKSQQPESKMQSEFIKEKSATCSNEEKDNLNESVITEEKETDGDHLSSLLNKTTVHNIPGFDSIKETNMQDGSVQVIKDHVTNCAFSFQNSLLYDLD
Sequence of UniProt Q96LD8 (Q96LD8 whole entry): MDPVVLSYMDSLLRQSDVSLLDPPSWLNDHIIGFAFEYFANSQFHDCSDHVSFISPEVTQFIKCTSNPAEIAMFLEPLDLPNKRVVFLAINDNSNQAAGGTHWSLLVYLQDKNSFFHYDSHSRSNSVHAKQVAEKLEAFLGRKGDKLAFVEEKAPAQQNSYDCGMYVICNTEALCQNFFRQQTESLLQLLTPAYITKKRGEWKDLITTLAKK

Target	NP40-soluble protein abundance (concentration: 1mM)	NP40-soluble protein abundance (concentration: 2mM)	NP40-soluble protein abundance (concentration: 4mM)	NP40-soluble protein abundance (concentration: 6mM)	NP40-soluble protein abundance (concentration: 8mM)	NP40-soluble protein abundance (concentration: 10mM)
SENP8 (UniProt Q96LD8)	0.97 ± 0.057	0.942 ± 0.032	0.943 ± 0.014	0.922 ± 0.035	0.911 ± 0.024	0.932 ± 0.023
DSCC1 (UniProt Q9BVC3)	1.04 ± 0.038	1.06 ± 0.011	1.03 ± 0.018	1.01 ± 0.021	1.077 ± 0.0062	1.05 ± 0.037
UniProt Q96N16|Q96N16-2	1.17 ± 0.24	1.27 ± 0.16	1.28 ± 0.24	1.37 ± 0.19	1.27 ± 0.23	1.36 ± 0.17
UniProt Q969M3|Q969M3-3	0.981 ± 0.16	0.97 ± 0.19	0.974 ± 0.22	0.987 ± 0.24	0.961 ± 0.19	0.996 ± 0.19
DNAJC9 (UniProt Q8WXX5)	1.04 ± 0.024	1.13 ± 0.012	1.34 ± 0.04	1.55 ± 0.057	1.73 ± 0.12	1.76 ± 0.1
MRPL17 (UniProt Q9NRX2)	1.08 ± 0.13	0.934 ± 0.14	0.939 ± 0.14	0.916 ± 0.33	0.93 ± 0.21	0.822 ± 0.18
MRPL38 (UniProt Q96DV4)	1.04 ± 0.035	0.869 ± 0.076	0.87 ± 0.08	0.925 ± 0.3	0.86 ± 0.15	0.839 ± 0.15
TBRG4 (UniProt Q969Z0)	0.981 ± 0.047	0.957 ± 0.015	0.928 ± 0.026	0.962 ± 0.069	0.955 ± 0.022	0.948 ± 0.015
PNKP (UniProt Q96T60)	1.04 ± 0.02	1.0346 ± 0.00031	1.03 ± 0.022	1.05 ± 0.023	1.11 ± 0.036	1.157 ± 0.011
UniProt Q9BTE6|Q9BTE6-3	0.947 ± 0.046	0.965 ± 0.018	0.932 ± 0.015	0.964 ± 0.067	0.928 ± 0.036	0.958 ± 0.025
UniProt Q9UEY8|Q9UEY8-2	1.01 ± 0.019	1.02 ± 0.018	1.01 ± 0.014	1.02 ± 0.035	0.99 ± 0.023	1.004 ± 0.0086
TMEM109 (UniProt Q9BVC6)	0.943 ± 0.051	0.962 ± 0.066	0.999 ± 0.082	0.915 ± 0.03	0.955 ± 0.046	0.91 ± 0.074
RDH14 (UniProt Q9HBH5)	0.997 ± 0.049	1.01 ± 0.0098	1.03 ± 0.043	0.998 ± 0.056	1.05 ± 0.037	1.01 ± 0.035
UniProt Q96GN5|Q96GN5-4|Q96GN5-2	1.09 ± 0.19	1.16 ± 0.23	1.23 ± 0.36	1.29 ± 0.35	1.34 ± 0.41	1.42 ± 0.57
MRPS31 (UniProt Q92665)	0.994 ± 0.058	0.93 ± 0.066	0.871 ± 0.062	0.923 ± 0.14	0.865 ± 0.088	0.857 ± 0.073
PGAM5 (UniProt Q96HS1)	1.1 ± 0.037	1.14 ± 0.083	1.3 ± 0.06	1.48 ± 0.16	1.64 ± 0.089	1.72 ± 0.11
UniProt Q8WX93|Q8WX93-3|Q8WX93-4|Q8WX93-5|Q8WX93-8	0.978 ± 0.024	0.966 ± 0.046	1.01 ± 0.026	0.97 ± 0.042	0.971 ± 0.044	0.986 ± 0.036
UniProt Q9BXI6|Q9BXI6-2	0.935 ± 0.035	0.917 ± 0.032	0.927 ± 0.031	0.941 ± 0.038	0.895 ± 0.025	0.925 ± 0.045
MECR (UniProt Q9BV79)	0.969 ± 0.013	0.959 ± 0.056	0.964 ± 0.037	0.957 ± 0.054	0.94 ± 0.013	0.92 ± 0.012
UniProt Q9NUL3-3|Q9NUL3-8|A0A0A0MTD1|E7EPX0|E7EVJ4|F8VPI7|A0A0A0MTC5|E9PH62|Q9NUL3|Q9NUL3-2	0.971 ± 0.048	1.11 ± 0.13	1.02 ± 0.057	1.11 ± 0.15	1.16 ± 0.099	1.3 ± 0.11

Target	NP40-soluble protein abundance (concentration: 1mM)	NP40-soluble protein abundance (concentration: 2mM)	NP40-soluble protein abundance (concentration: 4mM)	NP40-soluble protein abundance (concentration: 6mM)	NP40-soluble protein abundance (concentration: 8mM)	NP40-soluble protein abundance (concentration: 10mM)
PIEZO1 (UniProt Q92508)	1.1 ± 0.12	1.09 ± 0.13	1.14 ± 0.24	1.14 ± 0.12	1.09 ± 0.12	1.09 ± 0.012
EIF2AK4 (UniProt Q9P2K8)	1.04 ± 0.096	1.02 ± 0.078	1.02 ± 0.071	0.967 ± 0.073	1.03 ± 0.056	1.03 ± 0.082
UniProt Q92833|Q92833-2	1.33 ± 0.27	1.32 ± 0.34	1.48 ± 0.51	1.49 ± 0.48	1.59 ± 0.63	1.76 ± 0.69
FUT8 (UniProt Q9BYC5)	1 ± 0.035	0.987 ± 0.052	1.02 ± 0.025	0.9889 ± 0.0069	1.04 ± 0.045	1.01 ± 0.039
UniProt Q969U7|Q969U7-2	1.02 ± 0.072	1.01 ± 0.012	0.965 ± 0.055	0.983 ± 0.029	0.978 ± 0.072	0.986 ± 0.081
UniProt Q96P11-2	1.05 ± 0.039	1.05 ± 0.03	1.11 ± 0.058	1.09 ± 0.068	1.13 ± 0.083	1.18 ± 0.072
UniProt Q96IX5	0.875 ± 0.049	0.935 ± 0.11	0.936 ± 0.16	0.976 ± 0.15	0.909 ± 0.16	0.99 ± 0.14
UniProt Q92804|Q92804-2	1.05 ± 0.14	1.07 ± 0.15	1.24 ± 0.2	1.5 ± 0.29	1.59 ± 0.21	2.05 ± 0.3
ZNF48 (UniProt Q96MX3)	1.11 ± 0.069	1.13 ± 0.034	1.21 ± 0.077	1.31 ± 0.15	1.34 ± 0.12	1.4 ± 0.12
IARS2 (UniProt Q9NSE4)	1.04 ± 0.08	1.02 ± 0.075	0.991 ± 0.069	0.977 ± 0.1	1.02 ± 0.056	0.98 ± 0.069
PNPLA2 (UniProt Q96AD5)	1.04 ± 0.047	1 ± 0.069	1.02 ± 0.064	0.927 ± 0.12	0.994 ± 0.062	1.06 ± 0.1
ATG4C (UniProt Q96DT6)	1.036 ± 0.003	1.05 ± 0.081	1.04 ± 0.041	0.992 ± 0.12	1.05 ± 0.087	1 ± 0.092
UniProt Q9BXK5|Q9BXK5-4	0.958 ± 0.041	0.97 ± 0.011	0.957 ± 0.028	0.988 ± 0.021	0.926 ± 0.031	0.916 ± 0.052
UniProt Q96B36|Q96B36-3	0.861 ± 0.098	0.826 ± 0.085	0.765 ± 0.029	0.826 ± 0.091	0.747 ± 0.071	0.693 ± 0.12
UniProt Q9BWW4|Q9BWW4-2|Q9BWW4-3	1.05 ± 0.11	0.958 ± 0.12	0.933 ± 0.12	0.999 ± 0.12	0.956 ± 0.056	0.906 ± 0.1
TM9SF3 (UniProt Q9HD45)	1.04 ± 0.12	1.03 ± 0.1	1.01 ± 0.079	0.946 ± 0.12	1.05 ± 0.099	1.01 ± 0.097
UniProt Q99653	0.961 ± 0.041	0.989 ± 0.011	0.983 ± 0.029	0.965 ± 0.054	0.961 ± 0.059	0.931 ± 0.037
RPRD1B (UniProt Q9NQG5)	0.969 ± 0.12	0.943 ± 0.039	0.971 ± 0.049	0.993 ± 0.089	1.02 ± 0.034	0.854 ± 0.15
UniProt Q9UBF8-2	0.962 ± 0.044	0.961 ± 0.065	0.9581 ± 0.0056	0.938 ± 0.011	0.9049 ± 0.007	0.928 ± 0.026
VPS37B (UniProt Q9H9H4)	0.992 ± 0.11	0.958 ± 0.12	0.967 ± 0.057	0.983 ± 0.12	0.946 ± 0.073	0.887 ± 0.13

Target	NP40-soluble protein abundance (concentration: 1mM)	NP40-soluble protein abundance (concentration: 2mM)	NP40-soluble protein abundance (concentration: 4mM)	NP40-soluble protein abundance (concentration: 6mM)	NP40-soluble protein abundance (concentration: 8mM)	NP40-soluble protein abundance (concentration: 10mM)
UniProt Q9NYK6|Q9NYK6-3	1.09 ± 0.13	1.02 ± 0.026	1.04 ± 0.011	1.05 ± 0.089	0.99 ± 0.066	1.05 ± 0.026
COG8 (UniProt Q96MW5)	0.938 ± 0.057	0.917 ± 0.029	0.937 ± 0.048	0.898 ± 0.068	0.902 ± 0.06	0.975 ± 0.054
DHRS4 (UniProt Q9BTZ2)	0.9895 ± 0.0086	0.987 ± 0.019	0.989 ± 0.043	0.956 ± 0.028	0.968 ± 0.035	0.988 ± 0.018
UniProt Q96KB5|Q96KB5-2	1 ± 0.038	0.98 ± 0.051	0.964 ± 0.031	0.949 ± 0.083	0.958 ± 0.042	0.965 ± 0.039
MRPL16 (UniProt Q9NX20)	1.17 ± 0.12	1.08 ± 0.11	1.06 ± 0.16	1.11 ± 0.38	1.08 ± 0.18	0.981 ± 0.14
UniProt Q8WYP5|Q8WYP5-2|Q8WYP5-3	1.13 ± 0.037	1.16 ± 0.048	1.28 ± 0.079	1.38 ± 0.096	1.42 ± 0.12	1.53 ± 0.13
UniProt Q9BRQ0|Q5T171	0.931 ± 0.11	0.887 ± 0.18	0.898 ± 0.15	0.944 ± 0.19	0.865 ± 0.15	0.909 ± 0.29
UniProt Q9UG63|Q9UG63-2	1.09 ± 0.033	1.15 ± 0.039	1.42 ± 0.019	1.67 ± 0.095	2.16 ± 0.093	2.59 ± 0.25
PAAF1 (UniProt Q9BRP4)	1.02 ± 0.037	1.04 ± 0.02	1.01 ± 0.072	0.982 ± 0.02	0.977 ± 0.011	1.01 ± 0.023
UniProt Q9NVR5	0.965 ± 0.028	0.98 ± 0.039	1 ± 0.047	1.04 ± 0.065	1.01 ± 0.12	0.967 ± 0.044
BIRC6 (UniProt Q9NR09)	1.05 ± 0.029	1.01 ± 0.058	0.992 ± 0.031	0.99 ± 0.12	0.999 ± 0.083	0.994 ± 0.088
UniProt Q9HDC9	1.03 ± 0.13	1 ± 0.11	0.936 ± 0.039	0.903 ± 0.13	0.953 ± 0.06	0.953 ± 0.079
UniProt Q9BTL3	0.928 ± 0.13	0.882 ± 0.066	0.95 ± 0.059	1 ± 0.11	0.888 ± 0.028	0.869 ± 0.059
UBAC1 (UniProt Q9BSL1)	0.988 ± 0.025	1 ± 0.025	1.03 ± 0.033	1.04 ± 0.061	0.965 ± 0.034	0.98 ± 0.038
UniProt Q9NW64	1.05 ± 0.068	1.04 ± 0.041	1.07 ± 0.034	1.09 ± 0.05	1.1 ± 0.049	1.11 ± 0.019
PXDN (UniProt Q92626)	1.06 ± 0.1	1.03 ± 0.067	1.09 ± 0.06	1.05 ± 0.049	1.04 ± 0.074	1.06 ± 0.1
UniProt Q96LT9|Q96LT9-2	1.31 ± 0.027	1.46 ± 0.034	1.75 ± 0.15	1.95 ± 0.12	1.78 ± 0.02	2.06 ± 0.096
SRPK1 (UniProt Q96SB4)	1.31 ± 0.091	1.39 ± 0.079	1.5 ± 0.099	1.63 ± 0.12	1.67 ± 0.083	1.74 ± 0.11
WDR41 (UniProt Q9HAD4)	1.03 ± 0.026	0.994 ± 0.08	1.08 ± 0.062	1 ± 0.033	1 ± 0.065	1.01 ± 0.043
UniProt Q9NZC7|Q9NZC7-2	1.028 ± 0.01	1.04 ± 0.073	1.04 ± 0.1	1.08 ± 0.13	1.06 ± 0.073	1.2 ± 0.29
